Measured values reported in PMC12431657, “Discovery and mechanistic insights of dibenzoylmethane as a broad spectrum inhibitor of coronavirus” (PLOS Pathogens, 2025).
Structures can show the parent of a compound that is named as a salt. Where two headings read alike, the source gives them in different places. Screen size: about 3,300 compounds; about 60 (2%) showed an effect of 50% or more. The list comes from a sample in which strong results are over-represented; it also holds similar structures and randomly drawn compounds.

Test system: HCoV-OC43
Parameters: species or system RD; HTS, protection from HCoV-OC43 induced cell death, luminescent cell viability (CellCounting-Lite 2.0), inhibition rate
Details: 24 h post infection, 1 h compound pre-incubation, 10 µM, inhibitor

Row | Structure (SMILES) | OC43 Inhibition rate [%] | OC43 Inhibition rate (OC43 Inhibition rate, 24 h) [%]
1 | O=C(N[C@@H](c1ccccc1)[C@@H](O)C(=O)O)c1ccccc1 [N-Benzoyl-(2R,3S)-3-phenylisoserine] | 0.3 | 
2 | C/C=C(/C)C(=O)O [Angelic acid] | -0.3 | 
3 | CC(=O)OC/C1=C/C[C@H]2[C@@H](/C=C(\C)C(=O)[C@@]3(OC(C)=O)C[C@H](C)[C@H](OC(=O)c4ccccc4)[C@@H]3[C@H]1OC(C)=O)C2(C)C [Euphorbia factor L7b] | 8.6 | 
4 | CC(=O)OC/C1=C\[C@H]2[C@@H](OC(=O)/C=C/c3ccccc3)[C@@H](C)C[C@]2(OC(C)=O)C(=O)/C(C)=C/[C@@H]2[C@H](CC1)C2(C)C [Euphorbia factor L7a] | 75.3 | 
5 | CCOC(=O)/C=C/c1ccccc1 [Ethyl cinnamate] | -1.2 | 
6 | COc1cccc(-c2oc3ccccc3c(=O)c2O)c1 [3'-Methoxyflavonol] | -2 | 
7 | c1cc2c(c3c1CC1c4cc5c(cc4CCN1C3)OCO5)OCO2 (racemic) [(±)-Stylopine] | -0.3 | 
8 | O[C@H]1[C@H]2c3cc4c(cc3CN3CC[C@H](C[C@@H]1O)[C@H]23)OCO4 [Dihydrolycorine] | 0 | 
9 | O[C@H]1[C@H]2c3cc4c(cc3CN3CCC(=C[C@@H]1O)[C@H]23)OCO4 [Lycorine] | 60.9 | 
10 | OCc1cccc2ccccc12 [1-Naphthalenemethanol] | 2.9 | 
11 | CC(C)=CCC[C@](C)(O[C@@H]1O[C@H](CO)[C@@H](O)[C@H](O)[C@H]1O)[C@H]1CC[C@]2(C)[C@@H]1[C@H](O)C[C@@H]1[C@@]3(C)CC[C@H](O)C(C)(C)[C@@H]3CC[C@]12C [Ginsenoside C-K] | 38.7 | 
12 | COc1cc(/C=C/C(=O)OC[C@H]2O[C@H](O[C@]3(CO)O[C@H](CO)[C@@H](O)[C@@H]3O)[C@H](O)[C@@H](O)[C@@H]2O)cc(OC)c1O [Sibiricose A1] | 2.3 | 
13 | COc1cc2c3cc1Oc1c(OC)c(OC)cc4c1[C@@H](Cc1ccc(O)c(c1)Oc1ccc(cc1)C[C@@H]3N(C)CC2)N(C)CC4 [Berbamine] | 0 | 
14 | COc1ccc2cc1Oc1ccc(cc1)C[C@H]1c3cc(c(OC)cc3CCN1C)Oc1c(OC)c(OC)cc3c1[C@H](C2)N(C)CC3 [tetrandrine] | 79.7 | 
15 | COc1ccc2cc1Oc1ccc(cc1)C[C@H]1c3cc(c(OC)cc3CCN1C)Oc1c(O)c(OC)cc3c1[C@H](C2)N(C)CC3 [Fangchinoline] | 41.6 | 
16 | Oc1ccc(CC2NCCc3cc(O)c(O)cc32)cc1 (stereo not drawn) [Higenamine (hydrochloride)] | 0.1 | 
17 | Oc1ccc2[nH]ccc2c1 [5-Hydroxyindole] | 1.1 | 
18 | COc1c2c(cc3oc(CO)cc(=O)c13)O[C@H](C(C)(C)O)C2 [Cimifugin] | 0.3 | 
19 | OC1COC(O)CO1 (stereo not drawn) [1,4-Dioxane-2,5-diol] | 1.3 | 
20 | COc1c(C(C)C)cc2c(c1O)[C@@]1(C(=O)O)CCCC(C)(C)[C@@H]1CC2 [12-O-Methylcarnosic acid] | 54.1 | 

Row | Structure (SMILES) | OC43 Inhibition rate [%] | OC43 Inhibition rate (OC43 Inhibition rate, 24 h) [%]
21 | CC(C)c1cc2c(c(O)c1O)[C@@]13CCCC(C)(C)[C@@H]1C[C@@H]2OC3=O [Carnosol] | -0.4 | 
22 | CC(C)c1ccc2c(c1)CC[C@H]1[C@](C)(C(=O)O)CCC[C@]21C [Dehydroabietic acid] | -0.5 | 
23 | COc1cc(C=CC(=O)O)cc(OC)c1O (stereo in doubt) [Sinapinic acid] | 1.1 | 
24 | CCn1cc(C(=O)O)c(=O)c2ccc(C)nc21 [Nalidixic acid] | 0.1 | 
25 | NC1CCN(c2nc3c(cc2F)c(=O)c(C(=O)O)cn3-c2ccc(F)cc2F)C1 (stereo not drawn) [Tosufloxacin (tosylate hydrate)] | 58.8 | 
26 | O=C(O)C(O)c1ccc(O)c(O)c1 (stereo not drawn) [3,4-Dihydroxymandelic acid] | -0.2 | 
27 | CC(C)=CCC/C(C)=C/Cc1cc(-c2coc3cc(O)ccc3c2=O)ccc1O [Corylifol A] | -2.2 | 
28 | CCCC(=O)C(=O)O [2-Oxovaleric acid] | -0.9 | 
29 | COc1ccc(/C=C/C(=O)O)cc1 [4-Methoxycinnamic acid] |  | -0.5
30 | CSCC[C@H](NC(C)=O)C(=O)O [N-Acetyl-L-methionine] | 0.8 | 
31 | C[C@@H]1CC[C@@]2(OC1)O[C@H]1C[C@H]3[C@@H]4CC=C5C[C@@H](O)C[C@@H](O[C@@H]6O[C@H](C)[C@H](O)[C@H](O[C@@H]7OC[C@@H](O)[C@H](O)[C@H]7O)[C@H]6O[C@@H]6O[C@@H](C)[C@H](O)[C@@H](O)[C@H]6O)[C@]5(C)[C@H]4CC[C@]3(C)[C@H]1[C@@H]2C [Ophiopogonin D] |  | 1.6
32 | C[C@@H]1CC[C@@]2(OC1)O[C@H]1C[C@H]3[C@@H]4CC=C5C[C@@H](O)C[C@@H](O[C@@H]6O[C@H](C)[C@H](O)[C@H](O[C@@H]7OC[C@@H](O)[C@H](O)[C@H]7O)[C@H]6O[C@@H]6O[C@@H](C)[C@H](O)[C@@H](O)[C@H]6O)[C@]5(C)[C@H]4CC[C@]3(C)[C@H]1[C@@H]2C [Ophiopogonin D'] |  | -0.3
33 | C[C@@H]1CC[C@@]2(OC1)O[C@H]1C[C@H]3[C@@H]4CC=C5C[C@@H](O[C@@H]6O[C@H](CO)[C@@H](O)[C@H](O[C@@H]7O[C@H](CO)[C@@H](O)[C@H](O)[C@H]7O)[C@H]6O[C@@H]6O[C@@H](C)[C@H](O)[C@@H](O)[C@H]6O)CC[C@]5(C)[C@H]4CC[C@]3(C)[C@H]1[C@@H]2C [Gracillin] | 7 | 
34 | C[C@@H]1CC[C@@]2(OC1)O[C@H]1C[C@H]3[C@@H]4CC=C5C[C@@H](O[C@@H]6O[C@H](CO)[C@@H](O)[C@H](O)[C@H]6O[C@@H]6O[C@@H](C)[C@H](O)[C@@H](O)[C@H]6O)CC[C@]5(C)[C@H]4CC[C@]3(C)[C@H]1[C@@H]2C [Prosapogenin A] | -12 | 
35 | C[C@@H]1CC[C@@]2(OC1)O[C@H]1C[C@H]3[C@@H]4CC=C5C[C@@H](O)C[C@@H](O[C@@H]6O[C@H](C)[C@H](O)[C@H](O[C@@H]7OC[C@@H](O)[C@H](O)[C@H]7O)[C@H]6O[C@@H]6O[C@H](CO)[C@@H](O)[C@H](O)[C@H]6O)[C@]5(C)[C@H]4CC[C@]3(C)[C@H]1[C@@H]2C [Saponin C, from Liriope muscari] | 66.4 | 
36 | C[C@H]1CC[C@@]2(OC1)O[C@H]1C[C@H]3[C@@H]4CC=C5C[C@@H](O[C@@H]6O[C@H](CO)[C@@H](O)[C@H](O[C@@H]7OC[C@@H](O)[C@H](O)[C@H]7O)[C@H]6O[C@@H]6O[C@@H](C)[C@H](O)[C@@H](O)[C@H]6O)CC[C@]5(C)[C@H]4CC[C@]3(C)[C@H]1[C@@H]2C [Liriope muscari baily saponins C] | 66.1 | 
37 | C[S+]([O-])CCCC/C(=N\OS(=O)(=O)O)S[C@@H]1O[C@H](CO)[C@@H](O)[C@H](O)[C@H]1O (stereo partly drawn) [Glucoraphanin] | -2.3 | 
38 | CC(C)=CCC[C@](C)(O)[C@H]1CC[C@]2(C)[C@@H]1[C@H](O)C[C@@H]1[C@@]3(C)CC[C@H](O)C(C)(C)[C@@H]3[C@@H](O[C@@H]3O[C@H](CO)[C@@H](O)[C@H](O)[C@H]3O[C@@H]3OC[C@@H](O)[C@H](O)[C@H]3O)C[C@]12C [Notoginsenoside R2] | 0.5 | 
39 | CSSSC [Dimethyl trisulfide] | -0.3 | 
40 | COc1ccc2cc3[n+](cc2c1O)CCc1cc2c(cc1-3)OCO2 [Berberrubine (chloride)] | -0.4 | 

Row | Structure (SMILES) | OC43 Inhibition rate [%] | OC43 Inhibition rate (OC43 Inhibition rate, 24 h) [%]
41 | CC1(C)O[C@H]1COc1c2ccoc2cc2oc(=O)ccc12 [Oxypeucedanin] | 0.5 | 
42 | C[C@@H]1O[C@@H](O[C@@H]2C(=O)c3c(O)cc(O)cc3O[C@@H]2c2ccc(O)c(O)c2)[C@H](O)[C@H](O)[C@H]1O [Isoastilbin] | 4.2 | 
43 | C/C=C/C[C@@H](C)[C@@H](O)[C@H]1C(=O)N[C@@H](C(C)C)C(=O)N(C)CC(=O)N(C)[C@@H](CC(C)C)C(=O)N[C@@H](C(C)C)C(=O)N(C)[C@@H](CC(C)C)C(=O)N[C@@H](C)C(=O)N[C@H](C)C(=O)N(C)[C@@H](CC(C)C)C(=O)N(C)[C@@H](CC(C)C)C(=O)N(C)[C@@H](C(C)C)C(=O)N1C [Cyclosporin D] | 68 | 
44 | O=C1O[C@H]([C@@H](O)CO)C(O)=C1OP(=O)(O)O [L-Ascorbic acid 2-phosphate (trisodium)] | 9.8 | 
45 | CCCCCCCCCCCCCCCCCCC(=O)O [Nonadecanoic acid] | -0.5 | 
46 | CC(C)=CCC1=CC(=O)c2ccccc2C1=O [Deoxylapachol] | 3.8 | 
47 | COC(=O)C1=C(O)c2ccccc2C(=O)[C@]1(CC=C(C)C)C1=CC(=O)c2ccccc2C1=O [Rubipodanone A] | 58.8 | 
48 | CC(C)=CCC1=C(O)C(=O)c2ccccc2C1=O [Lapachol] | 27.9 | 
49 | Nc1ncnc2c1ncn2[C@@H]1O[C@H](COP(=O)(O)O)[C@@H](O)[C@H]1O [Adenosine monophosphate] |  | 0
50 | C1CCN2C[C@H]3C[C@H](CN4CCCC[C@@H]34)[C@H]2C1 [(+)-Sparteine] |  | 6
51 | C=C(C)[C@H](CC=C(C)C)Cc1c(O)cc(OC)c2c1O[C@H](c1ccc(O)cc1O)CC2=O [Kurarinone] | 0 | 
52 | C=C(C)[C@H](CC=C(C)C)Cc1c(O)cc(OC)c2c1O[C@H](c1ccc(O)cc1OC)CC2=O [(2S)-2'-Methoxykurarinone] | 98.5 | 
53 | C=C(C)[C@H](CC=C(C)C)Cc1c(O)cc(O)c2c1O[C@H](c1ccc(O)cc1O)CC2=O [sophoraflavanone G] | 39.8 | 
54 | CC1(C)CC[C@]2(C(=O)O[C@@H]3O[C@H](CO)[C@@H](O)[C@H](O)[C@H]3O)CC[C@]3(C)C(=CC[C@@H]4[C@@]5(C)CC[C@H](O[C@@H]6O[C@H](C(=O)O)[C@@H](O)[C@H](O)[C@H]6O[C@H]6OC[C@@H](O)[C@H](O)[C@H]6O)C(C)(C)[C@@H]5CC[C@]43C)[C@@H]2C1 [Pseudoginsenoside RT1] | 0.7 | 
55 | O=c1c2cc(O[C@@H]3O[C@H](CO)[C@@H](O)[C@H](O)[C@H]3O)c(O)cc2oc2cc(O)c([C@@H]3O[C@H](CO)[C@@H](O)[C@H](O)[C@H]3O)c(O)c12 [Neomangiferin] | 3 | 
56 | COC[C@@H](Cc1ccc(OC)c(OC)c1)[C@@H](COC)Cc1ccc(OC)c(OC)c1 [Phyllanthin] | 0.2 | 
57 | CC1=C[C@]23C(=O)[C@@H](C=C4COC(C)(C)O[C@H]4C2(O)[C@H]1O)[C@H]1[C@@H](C[C@H]3C)C1(C)C (stereo partly drawn) [Ingenol-5,20-acetonide] | -2.5 | 
58 | C/C=C(/C)C(=O)O[C@H]1C(C)=C[C@]23C(=O)[C@@H](C=C4COC(C)(C)O[C@H]4[C@]12O)[C@H]1[C@@H](C[C@H]3C)C1(C)C [Ingenol-5,20-acetonide-3-O-angelate] | 69.8 | 
59 | C/C=C(/C)C(=O)O[C@H]1C(C)=C[C@]23C(=O)[C@@H](C=C(CO)[C@@H](O)[C@]12O)[C@H]1[C@@H](C[C@H]3C)C1(C)C [Ingenol Mebutate] | 1.1 | 
60 | Cc1cc(=O)c2c(O)c3c(cc2o1)OC(C)(C)[C@@H](O[C@@H]1O[C@H](CO)[C@@H](O)[C@H](O)[C@H]1O)C3 [Sec-O-Glucosylhamaudol] | -0.4 | 
